Reference: the supplement of paper PMC6411743
± gives the standard deviation of the averaged measurements. The full data set covers some 6,500 targets. This sample favours those with the largest changes.

Compound: Nc1ncnc2c1ncn2[C@@H]1O[C@H](COP(=O)(O)OP(=O)(O)OP(=O)(O)O)[C@@H](O)[C@H]1O [adenosine triphosphate]
Assay: NP40-soluble protein abundance relative to vehicle (solubility fold change) (ratio); higher = more soluble protein in presence of ATP
How it was run: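 Jurkat crude lysate prepared with a Dounce homogeniser was treated at eight concentrations spanning 0.1 to 10 mM, 10 min at room temperature then 3 min at 37 °C. Solubilisation with 0.8% NP40 and benzonase and ultracentrifugation preceded TMT labelling of the supernatant for LC-MS/MS. Fold change against the detergent-processed vehicle was determined per replicate from vsn-normalised intensities, across three independent experiments.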

UniProt Q96JM3, sequence (Q96JM3 whole entry): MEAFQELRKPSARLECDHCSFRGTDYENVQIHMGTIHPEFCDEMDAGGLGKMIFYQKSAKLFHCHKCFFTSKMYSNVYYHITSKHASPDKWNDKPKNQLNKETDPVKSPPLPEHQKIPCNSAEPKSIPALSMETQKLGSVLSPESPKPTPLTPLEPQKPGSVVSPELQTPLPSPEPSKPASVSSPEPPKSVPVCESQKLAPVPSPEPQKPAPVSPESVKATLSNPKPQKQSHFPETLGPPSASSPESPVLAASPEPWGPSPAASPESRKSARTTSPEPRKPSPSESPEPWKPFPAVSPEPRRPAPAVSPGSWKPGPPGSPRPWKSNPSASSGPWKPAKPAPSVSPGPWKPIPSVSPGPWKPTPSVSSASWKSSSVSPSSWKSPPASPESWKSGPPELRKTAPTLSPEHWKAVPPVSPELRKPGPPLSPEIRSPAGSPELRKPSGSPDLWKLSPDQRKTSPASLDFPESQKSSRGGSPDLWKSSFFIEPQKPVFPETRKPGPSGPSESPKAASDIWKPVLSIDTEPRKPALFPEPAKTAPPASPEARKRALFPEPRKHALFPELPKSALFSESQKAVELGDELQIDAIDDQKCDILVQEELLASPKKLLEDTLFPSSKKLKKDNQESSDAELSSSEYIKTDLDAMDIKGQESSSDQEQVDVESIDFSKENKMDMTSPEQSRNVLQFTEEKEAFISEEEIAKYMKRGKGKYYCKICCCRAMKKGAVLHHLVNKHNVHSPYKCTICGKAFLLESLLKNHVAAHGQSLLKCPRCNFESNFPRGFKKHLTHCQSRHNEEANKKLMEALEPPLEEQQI
UniProt Q9BY49, sequence (Q9BY49 whole entry): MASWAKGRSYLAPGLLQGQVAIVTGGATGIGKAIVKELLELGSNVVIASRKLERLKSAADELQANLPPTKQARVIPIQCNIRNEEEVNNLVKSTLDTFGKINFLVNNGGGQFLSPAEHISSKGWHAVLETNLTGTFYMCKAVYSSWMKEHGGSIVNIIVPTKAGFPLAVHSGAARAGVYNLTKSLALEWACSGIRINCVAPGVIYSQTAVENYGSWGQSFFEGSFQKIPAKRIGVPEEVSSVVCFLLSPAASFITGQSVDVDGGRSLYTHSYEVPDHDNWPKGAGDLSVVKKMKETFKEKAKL
UniProt Q96PZ0, sequence (Q96PZ0 whole entry): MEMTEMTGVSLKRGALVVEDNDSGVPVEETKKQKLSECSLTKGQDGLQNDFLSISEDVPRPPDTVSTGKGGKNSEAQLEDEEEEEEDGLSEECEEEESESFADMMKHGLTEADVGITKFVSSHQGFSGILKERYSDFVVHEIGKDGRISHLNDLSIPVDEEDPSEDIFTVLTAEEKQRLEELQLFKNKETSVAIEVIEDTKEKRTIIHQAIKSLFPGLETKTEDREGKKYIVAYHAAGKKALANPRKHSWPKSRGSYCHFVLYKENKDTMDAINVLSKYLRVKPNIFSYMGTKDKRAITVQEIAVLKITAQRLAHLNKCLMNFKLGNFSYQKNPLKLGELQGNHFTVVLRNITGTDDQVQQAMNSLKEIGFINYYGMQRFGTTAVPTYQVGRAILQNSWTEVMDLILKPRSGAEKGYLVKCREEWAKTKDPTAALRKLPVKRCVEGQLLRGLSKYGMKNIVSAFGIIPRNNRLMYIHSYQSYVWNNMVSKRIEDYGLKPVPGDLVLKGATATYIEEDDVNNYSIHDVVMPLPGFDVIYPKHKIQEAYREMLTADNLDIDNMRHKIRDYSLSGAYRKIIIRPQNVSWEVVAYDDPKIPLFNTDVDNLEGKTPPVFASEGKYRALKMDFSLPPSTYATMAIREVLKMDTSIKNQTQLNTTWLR
UniProt Q96KM6, sequence (Q96KM6 whole entry): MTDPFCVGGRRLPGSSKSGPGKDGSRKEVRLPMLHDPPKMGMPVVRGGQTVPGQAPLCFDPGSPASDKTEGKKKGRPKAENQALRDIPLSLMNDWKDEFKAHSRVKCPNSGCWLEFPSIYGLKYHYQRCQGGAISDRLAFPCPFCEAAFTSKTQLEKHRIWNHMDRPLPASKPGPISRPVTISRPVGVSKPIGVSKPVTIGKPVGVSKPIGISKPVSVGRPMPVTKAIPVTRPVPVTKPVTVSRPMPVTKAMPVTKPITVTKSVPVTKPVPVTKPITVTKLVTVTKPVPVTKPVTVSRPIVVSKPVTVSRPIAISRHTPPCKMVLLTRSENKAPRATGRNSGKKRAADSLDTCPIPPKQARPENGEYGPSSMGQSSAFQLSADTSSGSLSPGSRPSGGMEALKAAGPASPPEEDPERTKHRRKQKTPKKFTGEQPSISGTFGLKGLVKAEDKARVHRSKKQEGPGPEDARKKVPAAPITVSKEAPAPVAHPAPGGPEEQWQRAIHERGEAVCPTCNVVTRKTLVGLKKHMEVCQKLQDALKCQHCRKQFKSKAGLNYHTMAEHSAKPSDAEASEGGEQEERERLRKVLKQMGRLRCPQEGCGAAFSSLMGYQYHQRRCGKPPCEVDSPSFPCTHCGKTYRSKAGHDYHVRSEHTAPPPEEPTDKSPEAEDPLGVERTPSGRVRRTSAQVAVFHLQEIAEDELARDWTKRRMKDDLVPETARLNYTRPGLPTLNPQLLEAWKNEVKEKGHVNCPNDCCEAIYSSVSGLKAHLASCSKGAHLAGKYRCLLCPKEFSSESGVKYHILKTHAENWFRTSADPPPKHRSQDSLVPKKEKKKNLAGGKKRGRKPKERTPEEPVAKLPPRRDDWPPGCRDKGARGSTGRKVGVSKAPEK
UniProt Q92834, sequence (Q92834 whole entry): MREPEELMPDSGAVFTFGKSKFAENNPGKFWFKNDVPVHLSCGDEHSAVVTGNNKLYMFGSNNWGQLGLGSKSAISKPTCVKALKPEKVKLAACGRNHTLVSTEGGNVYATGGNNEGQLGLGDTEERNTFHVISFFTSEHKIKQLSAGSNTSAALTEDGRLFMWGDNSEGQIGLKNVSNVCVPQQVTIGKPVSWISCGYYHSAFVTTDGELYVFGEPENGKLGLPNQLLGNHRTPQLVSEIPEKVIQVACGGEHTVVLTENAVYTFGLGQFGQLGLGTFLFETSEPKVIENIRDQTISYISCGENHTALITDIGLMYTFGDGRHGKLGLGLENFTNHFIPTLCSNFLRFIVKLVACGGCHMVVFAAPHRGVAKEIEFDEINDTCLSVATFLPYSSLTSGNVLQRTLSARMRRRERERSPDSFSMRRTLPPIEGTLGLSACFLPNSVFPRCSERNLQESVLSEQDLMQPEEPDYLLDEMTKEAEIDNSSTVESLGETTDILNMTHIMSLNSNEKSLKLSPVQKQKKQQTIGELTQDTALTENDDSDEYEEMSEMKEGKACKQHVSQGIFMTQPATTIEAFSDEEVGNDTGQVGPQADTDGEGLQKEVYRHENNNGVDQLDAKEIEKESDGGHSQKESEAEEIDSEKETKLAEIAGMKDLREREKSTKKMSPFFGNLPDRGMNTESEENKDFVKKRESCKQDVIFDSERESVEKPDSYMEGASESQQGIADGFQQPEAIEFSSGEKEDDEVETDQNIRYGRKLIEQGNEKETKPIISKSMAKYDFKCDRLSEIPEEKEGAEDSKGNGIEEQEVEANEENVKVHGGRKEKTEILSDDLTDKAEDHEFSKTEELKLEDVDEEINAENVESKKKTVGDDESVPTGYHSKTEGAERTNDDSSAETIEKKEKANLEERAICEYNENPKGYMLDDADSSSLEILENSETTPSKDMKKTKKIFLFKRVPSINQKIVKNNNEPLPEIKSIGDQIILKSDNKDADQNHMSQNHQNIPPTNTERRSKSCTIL
UniProt Q9BWW4, sequence (Q9BWW4 whole entry): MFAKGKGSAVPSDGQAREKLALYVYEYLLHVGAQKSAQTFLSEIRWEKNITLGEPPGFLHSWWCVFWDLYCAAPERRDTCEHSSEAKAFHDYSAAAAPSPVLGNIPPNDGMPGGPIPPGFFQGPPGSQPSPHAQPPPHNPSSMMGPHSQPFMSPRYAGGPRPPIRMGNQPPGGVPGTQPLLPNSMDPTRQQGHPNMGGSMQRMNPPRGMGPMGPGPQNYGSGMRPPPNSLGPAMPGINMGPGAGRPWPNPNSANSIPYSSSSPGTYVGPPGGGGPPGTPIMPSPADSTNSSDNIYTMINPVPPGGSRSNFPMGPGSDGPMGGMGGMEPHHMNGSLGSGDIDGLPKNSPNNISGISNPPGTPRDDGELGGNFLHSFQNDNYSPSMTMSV
UniProt Q96JB5, sequence (Q96JB5 whole entry): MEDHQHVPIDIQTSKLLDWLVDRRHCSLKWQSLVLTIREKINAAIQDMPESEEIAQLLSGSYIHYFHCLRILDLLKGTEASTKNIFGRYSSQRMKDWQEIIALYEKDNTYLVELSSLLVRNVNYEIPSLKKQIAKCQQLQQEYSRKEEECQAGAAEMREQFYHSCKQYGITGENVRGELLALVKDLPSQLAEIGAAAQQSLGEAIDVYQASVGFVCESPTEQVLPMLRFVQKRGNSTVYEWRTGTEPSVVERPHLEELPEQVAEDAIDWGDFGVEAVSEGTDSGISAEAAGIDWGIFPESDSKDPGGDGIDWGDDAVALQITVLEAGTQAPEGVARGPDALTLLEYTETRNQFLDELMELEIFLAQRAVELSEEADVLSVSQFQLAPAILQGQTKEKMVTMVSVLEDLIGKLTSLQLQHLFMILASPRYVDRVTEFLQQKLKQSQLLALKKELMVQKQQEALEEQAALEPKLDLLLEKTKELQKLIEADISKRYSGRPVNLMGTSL
UniProt Q9BVC3, sequence (Q9BVC3 whole entry): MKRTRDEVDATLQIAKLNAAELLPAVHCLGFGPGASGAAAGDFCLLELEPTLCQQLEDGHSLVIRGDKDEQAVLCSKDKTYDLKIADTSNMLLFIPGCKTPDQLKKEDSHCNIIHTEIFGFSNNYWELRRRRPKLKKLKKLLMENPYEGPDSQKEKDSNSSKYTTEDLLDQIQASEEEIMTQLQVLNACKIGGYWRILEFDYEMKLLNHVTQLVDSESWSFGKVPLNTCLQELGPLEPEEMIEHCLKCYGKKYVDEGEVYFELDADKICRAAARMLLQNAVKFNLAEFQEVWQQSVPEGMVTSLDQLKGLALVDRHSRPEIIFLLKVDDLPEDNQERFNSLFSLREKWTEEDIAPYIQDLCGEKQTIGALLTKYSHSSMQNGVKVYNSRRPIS

Target	NP40-soluble protein abundance (concentration: 1mM)	NP40-soluble protein abundance (concentration: 2mM)	NP40-soluble protein abundance (concentration: 4mM)	NP40-soluble protein abundance (concentration: 6mM)	NP40-soluble protein abundance (concentration: 8mM)	NP40-soluble protein abundance (concentration: 10mM)
UniProt Q9NVX7-2|A0A075B6T4|Q9NVX7	1 ± 0.072	1.02 ± 0.066	1 ± 0.11	0.957 ± 0.095	1.05 ± 0.065	0.975 ± 0.036
PNPLA2 (UniProt Q96AD5)	1.04 ± 0.047	1 ± 0.069	1.02 ± 0.064	0.927 ± 0.12	0.994 ± 0.062	1.06 ± 0.1
CDK5RAP3 (UniProt Q96JB5)	0.997 ± 0.041	1.05 ± 0.066	1.08 ± 0.065	1.11 ± 0.068	1.12 ± 0.045	1.14 ± 0.099
UniProt Q9BS26	0.982 ± 0.043	0.956 ± 0.035	0.943 ± 0.057	0.945 ± 0.067	0.952 ± 0.06	0.941 ± 0.054
MRPL38 (UniProt Q96DV4)	1.04 ± 0.035	0.869 ± 0.076	0.87 ± 0.08	0.925 ± 0.3	0.86 ± 0.15	0.839 ± 0.15
PAFAH2 (UniProt Q99487)	1 ± 0.098	1.01 ± 0.074	0.978 ± 0.053	1 ± 0.27	0.992 ± 0.05	1.02 ± 0.064
SRPK1 (UniProt Q96SB4)	1.31 ± 0.091	1.39 ± 0.079	1.5 ± 0.099	1.63 ± 0.12	1.67 ± 0.083	1.74 ± 0.11
TGS1 (UniProt Q96RS0)	0.969 ± 0.087	0.995 ± 0.067	1.03 ± 0.035	1.05 ± 0.054	1.03 ± 0.069	1.1 ± 0.026
ATP13A1 (UniProt Q9HD20)	1.01 ± 0.1	1 ± 0.06	1.01 ± 0.064	0.951 ± 0.086	1 ± 0.041	0.978 ± 0.03
UniProt Q96EZ8|Q96EZ8-2|Q96EZ8-3	1.08 ± 0.04	1.06 ± 0.053	1.08 ± 0.013	1.09 ± 0.093	1.14 ± 0.038	1.18 ± 0.044
UniProt Q96IX5	0.875 ± 0.049	0.935 ± 0.11	0.936 ± 0.16	0.976 ± 0.15	0.909 ± 0.16	0.99 ± 0.14
UniProt Q9UG63|Q9UG63-2	1.09 ± 0.033	1.15 ± 0.039	1.42 ± 0.019	1.67 ± 0.095	2.16 ± 0.093	2.59 ± 0.25
DHRS4 (UniProt Q9BTZ2)	0.9895 ± 0.0086	0.987 ± 0.019	0.989 ± 0.043	0.956 ± 0.028	0.968 ± 0.035	0.988 ± 0.018
GTF2H4 (UniProt Q92759)	1.08 ± 0.072	1.04 ± 0.035	1.09 ± 0.059	0.975 ± 0.13	1.16 ± 0.069	1.12 ± 0.036
UniProt Q96QF0|Q96QF0-2	0.996 ± 0.032	0.946 ± 0.021	1.03 ± 0.034	1.001 ± 0.0051	0.994 ± 0.062	0.979 ± 0.078
QTRT1 (UniProt Q9BXR0)	1.01 ± 0.12	0.995 ± 0.091	1.02 ± 0.049	0.925 ± 0.14	0.994 ± 0.049	0.985 ± 0.051
CCDC124 (UniProt Q96CT7)	1.08 ± 0.15	1.14 ± 0.089	1.3 ± 0.2	1.56 ± 0.2	1.64 ± 0.1	1.96 ± 0.36
UniProt Q9BTL3	0.928 ± 0.13	0.882 ± 0.066	0.95 ± 0.059	1 ± 0.11	0.888 ± 0.028	0.869 ± 0.059
UniProt Q9BZ23|Q9BZ23-3|Q9BZ23-4	0.958 ± 0.079	0.995 ± 0.08	0.937 ± 0.054	0.914 ± 0.05	0.882 ± 0.11	0.91 ± 0.05
UniProt Q9HCM7	1.71 ± 0.25	1.84 ± 0.31	2.2 ± 0.52	2.13 ± 0.52	2.62 ± 0.69	2.78 ± 0.79

Target	NP40-soluble protein abundance (concentration: 1mM)	NP40-soluble protein abundance (concentration: 2mM)	NP40-soluble protein abundance (concentration: 4mM)	NP40-soluble protein abundance (concentration: 6mM)	NP40-soluble protein abundance (concentration: 8mM)	NP40-soluble protein abundance (concentration: 10mM)
UniProt Q9UBF8-2	0.962 ± 0.044	0.961 ± 0.065	0.9581 ± 0.0056	0.938 ± 0.011	0.9049 ± 0.007	0.928 ± 0.026
SENP8 (UniProt Q96LD8)	0.97 ± 0.057	0.942 ± 0.032	0.943 ± 0.014	0.922 ± 0.035	0.911 ± 0.024	0.932 ± 0.023
UniProt Q96GN5|Q96GN5-4|Q96GN5-2	1.09 ± 0.19	1.16 ± 0.23	1.23 ± 0.36	1.29 ± 0.35	1.34 ± 0.41	1.42 ± 0.57
ZNF48 (UniProt Q96MX3)	1.11 ± 0.069	1.13 ± 0.034	1.21 ± 0.077	1.31 ± 0.15	1.34 ± 0.12	1.4 ± 0.12
UniProt Q9UBK8|Q9UBK8-2	0.946 ± 0.042	1.01 ± 0.066	0.941 ± 0.058	0.97 ± 0.068	0.973 ± 0.028	0.978 ± 0.08
UniProt Q96P11-2	1.05 ± 0.039	1.05 ± 0.03	1.11 ± 0.058	1.09 ± 0.068	1.13 ± 0.083	1.18 ± 0.072
UBAC1 (UniProt Q9BSL1)	0.988 ± 0.025	1 ± 0.025	1.03 ± 0.033	1.04 ± 0.061	0.965 ± 0.034	0.98 ± 0.038
WDR41 (UniProt Q9HAD4)	1.03 ± 0.026	0.994 ± 0.08	1.08 ± 0.062	1 ± 0.033	1 ± 0.065	1.01 ± 0.043
TDP1 (UniProt Q9NUW8)	1.02 ± 0.032	1.02 ± 0.046	0.983 ± 0.063	1 ± 0.069	0.985 ± 0.049	1.01 ± 0.062
UniProt Q969M3|Q969M3-3	0.981 ± 0.16	0.97 ± 0.19	0.974 ± 0.22	0.987 ± 0.24	0.961 ± 0.19	0.996 ± 0.19
DDX18 (UniProt Q9NVP1)	1.21 ± 0.029	1.3 ± 0.024	1.503 ± 0.0076	1.74 ± 0.035	2.07 ± 0.024	2.36 ± 0.16
IARS2 (UniProt Q9NSE4)	1.04 ± 0.08	1.02 ± 0.075	0.991 ± 0.069	0.977 ± 0.1	1.02 ± 0.056	0.98 ± 0.069
UniProt Q9BSW2-2	0.967 ± 0.041	1.01 ± 0.034	1.02 ± 0.02	1.01 ± 0.018	0.972 ± 0.0098	0.988 ± 0.04
UniProt Q9BXI6|Q9BXI6-2	0.935 ± 0.035	0.917 ± 0.032	0.927 ± 0.031	0.941 ± 0.038	0.895 ± 0.025	0.925 ± 0.045
BIRC6 (UniProt Q9NR09)	1.05 ± 0.029	1.01 ± 0.058	0.992 ± 0.031	0.99 ± 0.12	0.999 ± 0.083	0.994 ± 0.088
RABEP2 (UniProt Q9H5N1)	0.967 ± 0.062	0.941 ± 0.036	0.929 ± 0.035	0.956 ± 0.046	0.905 ± 0.011	0.901 ± 0.039
PUS7 (UniProt Q96PZ0)	0.969 ± 0.059	0.974 ± 0.057	0.967 ± 0.034	0.941 ± 0.076	0.963 ± 0.03	0.968 ± 0.036
UniProt Q96LT9|Q96LT9-2	1.31 ± 0.027	1.46 ± 0.034	1.75 ± 0.15	1.95 ± 0.12	1.78 ± 0.02	2.06 ± 0.096
UniProt Q92804|Q92804-2	1.05 ± 0.14	1.07 ± 0.15	1.24 ± 0.2	1.5 ± 0.29	1.59 ± 0.21	2.05 ± 0.3
UniProt Q96GM8|Q96GM8-2	1.06 ± 0.095	1.22 ± 0.14	1.35 ± 0.12	1.38 ± 0.12	1.53 ± 0.13	1.82 ± 0.32

Target	NP40-soluble protein abundance (concentration: 1mM)	NP40-soluble protein abundance (concentration: 2mM)	NP40-soluble protein abundance (concentration: 4mM)	NP40-soluble protein abundance (concentration: 6mM)	NP40-soluble protein abundance (concentration: 8mM)	NP40-soluble protein abundance (concentration: 10mM)
RPGR (UniProt Q92834)	1.03 ± 0.099	1.08 ± 0.039	1.05 ± 0.036	1.07 ± 0.067	1.067 ± 0.0066	1.05 ± 0.013
UniProt Q96JM3	1.02 ± 0.043	1.02 ± 0.042	1.03 ± 0.048	1.12 ± 0.037	1.1 ± 0.039	1.12 ± 0.025
MRPL16 (UniProt Q9NX20)	1.17 ± 0.12	1.08 ± 0.11	1.06 ± 0.16	1.11 ± 0.38	1.08 ± 0.18	0.981 ± 0.14
RPRD1B (UniProt Q9NQG5)	0.969 ± 0.12	0.943 ± 0.039	0.971 ± 0.049	0.993 ± 0.089	1.02 ± 0.034	0.854 ± 0.15
UniProt Q9BWW4|Q9BWW4-2|Q9BWW4-3	1.05 ± 0.11	0.958 ± 0.12	0.933 ± 0.12	0.999 ± 0.12	0.956 ± 0.056	0.906 ± 0.1
DPCD (UniProt Q9BVM2)	0.965 ± 0.024	1.02 ± 0.045	0.969 ± 0.01	0.933 ± 0.048	0.929 ± 0.069	1.01 ± 0.087
NMNAT1 (UniProt Q9HAN9)	1.33 ± 0.36	3.44 ± 2.5	3.91 ± 2.9	4.35 ± 3.5	3.99 ± 2.9	3.99 ± 3
PGAM5 (UniProt Q96HS1)	1.1 ± 0.037	1.14 ± 0.083	1.3 ± 0.06	1.48 ± 0.16	1.64 ± 0.089	1.72 ± 0.11
PIEZO1 (UniProt Q92508)	1.1 ± 0.12	1.09 ± 0.13	1.14 ± 0.24	1.14 ± 0.12	1.09 ± 0.12	1.09 ± 0.012
MRPS31 (UniProt Q92665)	0.994 ± 0.058	0.93 ± 0.066	0.871 ± 0.062	0.923 ± 0.14	0.865 ± 0.088	0.857 ± 0.073
SACS (UniProt Q9NZJ4)	1.09 ± 0.08	1.04 ± 0.072	1.08 ± 0.056	0.991 ± 0.075	1.102 ± 0.01	1.05 ± 0.042
LUC7L (UniProt Q9NQ29)	2.7 ± 0.14	2.9 ± 0.11	2.86 ± 0.17	3.28 ± 0.17	2.93 ± 0.17	3.11 ± 0.15
ZNF512B (UniProt Q96KM6)	1.01 ± 0.04	1.05 ± 0.02	1.07 ± 0.024	1.12 ± 0.044	1.08 ± 0.03	1.08 ± 0.043
UniProt Q9NUQ7|D6RA67	1.09 ± 0.15	1.07 ± 0.13	1.05 ± 0.093	0.95 ± 0.18	1.08 ± 0.072	1.02 ± 0.091
PECR (UniProt Q9BY49)	0.965 ± 0.093	0.966 ± 0.037	0.994 ± 0.073	0.984 ± 0.076	1.02 ± 0.053	1.05 ± 0.033
IRAK4 (UniProt Q9NWZ3)	1.02 ± 0.042	1.03 ± 0.045	1.01 ± 0.051	0.985 ± 0.057	0.996 ± 0.043	0.988 ± 0.047
UniProt Q96AT9|Q96AT9-2	1.06 ± 0.092	1.07 ± 0.047	1.06 ± 0.075	1.05 ± 0.073	0.991 ± 0.064	0.993 ± 0.048
DSCC1 (UniProt Q9BVC3)	1.04 ± 0.038	1.06 ± 0.011	1.03 ± 0.018	1.01 ± 0.021	1.077 ± 0.0062	1.05 ± 0.037
TM9SF3 (UniProt Q9HD45)	1.04 ± 0.12	1.03 ± 0.1	1.01 ± 0.079	0.946 ± 0.12	1.05 ± 0.099	1.01 ± 0.097
UniProt Q9H0S4|Q9H0S4-2	1.18 ± 0.12	1.23 ± 0.072	1.44 ± 0.03	1.5 ± 0.09	1.79 ± 0.073	1.99 ± 0.11
